CHRM1 PAM – human M1 muscarinic receptor positive allosteric modulators, primary screen, CHO-K1 cells, Fluo-8 calcium fluorescence, 1536-well; CHO-K1 hM1, ACh EC20; 0% = ACh EC20, 100% = maximal ACh; activation, % at 3 µM; AID 588819, 2011; hit rate 0.088% among 360,000; in the data active means activation above about 19%, passing the limit was not always enough
Target sequence (P11229 whole entry, looked up): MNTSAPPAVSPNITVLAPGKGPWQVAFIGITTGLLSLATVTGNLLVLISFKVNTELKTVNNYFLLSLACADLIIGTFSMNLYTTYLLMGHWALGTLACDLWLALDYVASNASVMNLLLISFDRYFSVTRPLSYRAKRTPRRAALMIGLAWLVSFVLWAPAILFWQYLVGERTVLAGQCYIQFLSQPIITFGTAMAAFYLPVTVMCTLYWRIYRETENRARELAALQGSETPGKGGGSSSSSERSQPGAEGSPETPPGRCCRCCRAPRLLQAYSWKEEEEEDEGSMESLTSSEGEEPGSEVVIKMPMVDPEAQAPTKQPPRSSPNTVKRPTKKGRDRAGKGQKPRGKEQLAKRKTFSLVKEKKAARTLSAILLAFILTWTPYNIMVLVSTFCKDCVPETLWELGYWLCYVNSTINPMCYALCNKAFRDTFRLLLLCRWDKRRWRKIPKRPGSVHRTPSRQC
M1 antag – human M1 muscarinic receptor antagonists, primary screen, CHO-K1 cells, Fluo-8 calcium fluorescence, 1536-well. Muscarinic acetylcholine receptor M1 (Homo sapiens), P11229. CHO-K1 hM1, ACh EC80 antagonist. inhibition, % at 3 µM. hit rate 1.3% among 360,000;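 active means percent inhibition above its own plate's cutoff, namely the mean of that plate's compound wells plus 3 SD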;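 further: peak over basal fluorescence ratio during 140 s after agonist addition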
CHO-K1 Ca ag – counter-screen for M1 agonists: effect in parental CHO-K1 cells | Fluo-8 calcium fluorescence; scaled to maximal ATP response, vehicle zero | activation, % at 3 µM | hit rate 0.48% among 360,000 | AID 602248, 2012; in the data active means activation above about 15%;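 further: untransfected CHO-K1 host cells lacking M1 receptor as counterscreen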
CHO-K1 Ca antag – M1 antagonist counterscreen hit in parental CHO-K1 cells; ATP-induced calcium, Fluo-8 fluorescence; inhibition, % at 3 µM; hit rate 0.6% among 360,000; AID 602250;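 active means inhibition above a per-plate cutoff, the plate's mean sample inhibition plus 3 SD, cut at about 24% in these data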
CHO-K1 Ca PAM – nonselective calcium activators in parental CHO-K1 cells, primary screen, counter-screen for M1 PAM project, cell-based, Fluo-8 calcium fluorescence, full deck, 1536-well; ATP EC20; 0% at ATP EC20, 100% at ATP max; AID 602247, 2012; hit rate 0.02% among 360,000; activation, % at 3 µM;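 active means activation above the run cutoff, the mean activation of all test compounds plus 3 SD, cut at about 40% in these data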;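 further: peak over basal fluorescence ratio in a 140 s read after ATP addition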
M1 ag – human M1 muscarinic receptor agonists, primary screen, Fluo-8 calcium fluorescence, CHO-K1 cells, HTS | CHO-K1 hM1, agonist mode; 0% DMSO, 100% acetylcholine EC100 | hit rate 0.33% among 360,000 | activation, % at 3 µM | Muscarinic acetylcholine receptor M1 (Homo sapiens), P11229;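 active means activation above the run's mean compound activation plus 3 SD, cut at about 16% in these data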;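 further: peak over basal fluorescence ratio within a 140 s kinetic read after compound addition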
Hits are given with their value. This is a sample that favours compounds with a hit; in the whole collection about 2.4% have one here.

CN(Cc1ccccc1)C1CCN(Cc2ccccc2[N+](=O)[O-])CC1 was read as CHRM1 PAM inactive, M1 antag 90, CHO-K1 Ca ag inactive, CHO-K1 Ca antag inactive, CHO-K1 Ca PAM inactive and M1 ag inactive.
Screening Cc1cccc(C(=O)NN2C(=O)C3C(c4ccccc4)C=CC(c4ccccc4)C3C2=O)c1 (configuration not stated) returned CHRM1 PAM inactive, M1 antag 89.1, CHO-K1 Ca ag inactive, CHO-K1 Ca antag inactive, CHO-K1 Ca PAM inactive and M1 ag inactive.
Cc1occc1C(=O)N1CCC2(CCCN(Cc3ccc(F)c(F)c3)C2)C1 (configuration not stated) was read as CHRM1 PAM inactive, M1 antag 65.4, CHO-K1 Ca ag inactive, CHO-K1 Ca antag inactive, CHO-K1 Ca PAM inactive and M1 ag inactive.
Screening CC1CCN(CCNC(=O)C2CCCN(S(=O)(=O)c3cccc4nsnc34)C2)CC1 (configuration not stated) returned CHRM1 PAM inactive, M1 antag inactive, CHO-K1 Ca ag inactive, CHO-K1 Ca antag 34.1, CHO-K1 Ca PAM inactive and M1 ag inactive.
`Cc1cccc(C)c1-n1c(C)cc(/C=N\Nc2ccc([N+](=O)[O-])cn2)c1C` gave CHRM1 PAM inactive, M1 antag 35, CHO-K1 Ca ag inactive, CHO-K1 Ca antag inactive, CHO-K1 Ca PAM inactive and M1 ag inactive.
Screening COc1cc(/C=N/NC(=O)c2ccccn2)ccc1OC(=O)c1ccc(Br)cc1 returned CHRM1 PAM inactive, M1 antag inactive, CHO-K1 Ca ag inactive, CHO-K1 Ca antag inactive, CHO-K1 Ca PAM inactive and M1 ag inactive.
`CCOC(=O)C1=C(COC(=O)COc2ccc(C(=O)CC)cc2)NC(=O)NC1C` (configuration not stated) gave CHRM1 PAM inactive, M1 antag inactive, CHO-K1 Ca ag 17, CHO-K1 Ca antag inactive, CHO-K1 Ca PAM inactive and M1 ag inactive.
Cc1ccc(-c2nc3ccc(Br)cn3c2Cc2cccc(F)c2)cc1 was read as CHRM1 PAM inactive, M1 antag inactive, CHO-K1 Ca ag inactive, CHO-K1 Ca antag inactive, CHO-K1 Ca PAM inactive and M1 ag inactive.
`COc1ccc(C(=O)OCC(=O)Nc2cccc(S(=O)(=O)N3CCCCCC3)c2)cc1[N+](=O)[O-]` gave CHRM1 PAM inactive, M1 antag 54, CHO-K1 Ca ag inactive, CHO-K1 Ca antag inactive, CHO-K1 Ca PAM inactive and M1 ag inactive.
For Cc1onc(-c2ccccc2)c1C(=O)Nc1ccc(-c2nnc3n2CCCCC3)cc1 the results were CHRM1 PAM inactive, M1 antag inactive, CHO-K1 Ca ag inactive, CHO-K1 Ca antag inactive, CHO-K1 Ca PAM inactive and M1 ag inactive.
Screening O=C1CCC(=O)N1c1nc2n(n1)C(c1ccccc1)C=C(c1ccc(Br)cc1)N2 (configuration not stated) returned CHRM1 PAM inactive, M1 antag inactive, CHO-K1 Ca ag inactive, CHO-K1 Ca antag inactive, CHO-K1 Ca PAM inactive and M1 ag inactive.
`CCNC(=O)NC1c2ccccc2CSc2ccccc21` (configuration not stated) gave CHRM1 PAM inactive, M1 antag inactive, CHO-K1 Ca ag inactive, CHO-K1 Ca antag inactive, CHO-K1 Ca PAM inactive and M1 ag inactive.
For O=C(Nc1ccc(Oc2cccnc2)cc1)C1CCN(Cc2cccc(Cl)c2)CC1 the results were CHRM1 PAM inactive, M1 antag inactive, CHO-K1 Ca ag inactive, CHO-K1 Ca antag inactive, CHO-K1 Ca PAM inactive and M1 ag inactive.
`CNC(=S)NN=C(C)CCCC(C)=NNC(=S)NC` gave CHRM1 PAM inactive, M1 antag inactive, CHO-K1 Ca ag inactive, CHO-K1 Ca antag inactive, CHO-K1 Ca PAM inactive and M1 ag inactive.
Screening CC(CCc1ccccc1)NC(=O)CN1CCN(Cc2ccc(Cl)cc2)C1=O (configuration not stated) returned CHRM1 PAM inactive, M1 antag inactive, CHO-K1 Ca ag inactive, CHO-K1 Ca antag 28, CHO-K1 Ca PAM inactive and M1 ag inactive.
For CCN=C1SC(CC(=O)Nc2ccc(N3CCOCC3)cc2)C(=O)N1CC (configuration not stated) the results were CHRM1 PAM inactive, M1 antag inactive, CHO-K1 Ca ag inactive, CHO-K1 Ca antag inactive, CHO-K1 Ca PAM inactive and M1 ag inactive.
`CCOC(=O)NC(=O)/C(C#N)=C\Nc1sccc1C(=O)OC` gave CHRM1 PAM inactive, M1 antag inactive, CHO-K1 Ca ag 18, CHO-K1 Ca antag inactive, CHO-K1 Ca PAM inactive and M1 ag inactive.

From PubChem BioAssay
